FMDV antiviral: blocks foot and mouth disease virus; FMDV antiviral cell-based qHTS; Potency, µM (highest dose often 57.9 µM), for inactives: at the highest dose activity change, negative = inhibition, actives largely listed as inhibitors; 410,000 compounds, 1.2% hits; AID 1159524; calls by dose curve; tested in HEK293T cells; note: read-out not given here; potency is the fitted concentration of half-maximal effect; % is set by controls: 0 for no effect and ±100 for the full control effect; nearly all actives have a fitted effect of over 45% in size
Marburg entry inh: blocks Marburg virus binding to or entry into cells. Marburg virus pseudotyped entry inhibition, cell reporter. Potency, µM (highest dose often 37.8 µM), for inactives: at the highest dose activity change, negative = inhibition, usual class: inhibitors. 300,000 compounds, 1.8% hits. AID 540276; calls by dose curve; tested in HEK293 cells; note: potency is the fitted concentration of half-maximal effect; % is set by controls: 0 for no effect and ±100 for the full control effect
LASV entry inh: inhibitors of Lassa virus binding or cell entry; Lassa virus pseudotype entry inhibition, cell reporter; Potency, µM (doses to about 37.9 µM), for the others: at the top dose activity change, negative = inhibition, usual class: inhibitors; 300,000 compounds, 1.2% hits; AID 540256; calls by dose curve; tested in HEK293 cells; note: potency is the fitted concentration of half-maximal effect; % is set by controls: 0 for no effect and ±100 for the full control effect; nearly all actives have a fitted effect of over 50% in size
SARS PLP yeast: blocks SARS-CoV papain-like protease in a yeast assay | S. cerevisiae expressing SARS-CoV PLpro, growth rescue | Potency, µM (top dose mostly 32.9 µM), for inactives: top-dose activity, positive = growth rescue, most hits filed as activators | 330,000 compounds, 0.19% hits; calls by dose curve; note: potency is the fitted concentration of half-maximal effect; 0% is about no effect; nearly all actives have a fitted effect of over 55% in size
HCMV antiviral: human cytomegalovirus inhibition. HFF cells, HCMV-luciferase reporter, 72 h; active compounds read low. activity change, negative = inhibition, % at 57.5 µM. 410,000 compounds, 4.5% hits. AID 1259415; in the data active = activity change below about -60%; inconclusive = no clear call, values can overlap the other calls; inactive = above about -39%; note: % is set by controls: 0 for no effect and ±100 for the full control effect
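Human foreskin fibroblasts infected with luciferase-reporter HCMV at MOI 1 PFU/cell, compounds at two doses. Luciferase measured 72 h post infection; normalized to buffer-only basal and Salinomycin (10uM) controls.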
HCV inhibitor: blocks hepatitis C virus; Huh7.5.1 HCVcc-Cre infection, luciferase reporter, 44 h; Potency, µM (doses to about 41.8 µM), for the others: top-dose activity change, negative = inhibition, hits mostly inhibitors; 340,000 compounds, 3.4% hits; AID 651820; active = well fitted inhibition curve with a large enough effect; inconclusive = small, poorly fitted or top-dose-only effect, or another doubt; inactive = no such curve, though single readings can be large or run the other way; note: potency is the fitted concentration of half-maximal effect; % is set by controls: 0 for no effect and ±100 for the full control effect
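Antiviral activity was scored by luciferase reporter output from cells infected with HCVcc-Cre (~0.5 moi) in presence of compound, 44 h infection period, cells seeded 1,000/well 4 h prior.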
Starred values were filed as active, the others as inactive; ? = inconclusive; / = not tested or not shown; + = active, no number; [ ] = remark or other dose. An excerpt weighted towards active compounds, which were near 8% of everything screened.

SMILES | FMDV antiviral | Marburg entry inh | LASV entry inh | SARS PLP yeast | HCMV antiviral | HCV inhibitor
COC(=O)c1ccc(-n2c(C)cc(C(=O)COC(=O)CNS(=O)(=O)c3ccc(C)cc3)c2C)cc1 | -9.9% | -1.2% | -4.9% | 12.8% | -0.5 | 26.2%
CCCCCCOc1ccc(CN2CCN(CC)CC2)cc1 | -6.3% | ? | ? | -9.0% | -75.3* | ?
Cc1ccc(/C=N/n2c(-c3ccc(Cl)cc3)n[nH]c2=S)s1 | 37.5% | ? | ? | 1.1% | -23.2 | 5.4%
CSc1ncccc1C(=O)NC1CCCc2c1cnn2-c1ccc(C)c(C)c1 (stereo unspecified) | 28.2µM* | ? | -0.4% | -0.5% | -28.9 | 8.91µM*
O=C(/C=C/NNC(=O)c1ccccc1)c1ccc([N+](=O)[O-])cc1 | -9.5% | ? | / | 0.3% | -98.1* | 3.55µM*
CSc1ncc(C(=O)Nc2cccc(Cl)c2)c(C)n1 | -2.5% | / | / | 2.3% | -12.5 | -0.9%
S=C1SCN(Cc2ccccn2)CN1Cc1ccco1 | -18.7% | 9.2µM* | 13.5%[14.3 µM] | 6.8% | ? | /
O=C(c1ccc2c(c1)N(Cc1cccc(Cl)c1)C(=O)c1ccccc1S2(=O)=O)N1CCN(c2ccccn2)CC1 | -6.0% | / | / | 1.7% | -84.1* | 14.1µM*
COC(=O)c1ccccc1NC(=O)CNC(=O)c1ccc(OC)cc1 | 7.3% | -11.2%[46.1 µM] | -27.6%[46.1 µM] | -1.0% | + | -0.1%
Cc1ccc(CS/C(Nc2ccccc2C)=C(\C#N)C(=O)NCc2ccco2)c(C)c1 | -27.2% | ? | 3.66µM* | 0.8% | -21.7 | -5.3%
CC(C)=CC(=O)O[C@@H]1Cc2cc3ccc(=O)oc3cc2OC1(C)C | -12.2% | / | / | 3.0% | 7.7 | 3.16µM*
C[C@@H](NC(=O)c1coc(=O)c(Br)c1)c1ccccc1 | 39.8µM* | ? | ? | 7.8% | 6.7 | ?
Cc1ccc(-n2nnc(-c3nc(-c4cccs4)no3)c2N)c(C)c1 | 24.4% | / | 15.5%[46.1 µM] | / | -0.4 | /
CCOc1ccc(N(CC(=O)N2CCCCCC2)S(=O)(=O)c2ccc(C)cc2)cc1 | 30.1% | -50.1% | 3.55µM* | -15.8% | ? | 11.5%
C=CCNC(=O)c1ccc(CN(c2ccc(OCC)cc2)S(=O)(=O)c2ccc(C)cc2)cc1 | -2.2% | / | / | -5.7% | -6.9 | 11.2µM*
COc1cc(C(C#N)N2N=C(c3ccccc3)CC2c2ccccc2)ccc1O (stereo unspecified) | 73.2% | 2.3% | 10.2% | -13.8% | 218.7 | -11.0%
COC(=O)C1CCN(C(=O)COc2ccc(N(C)S(=O)(=O)c3ccc(C)cc3)cc2)CC1 | -6.7% | 28.6% | 5.5% | -1.4% | 5.8 | 9.5%
Nc1ccc(-c2nc3ccc(N)cc3s2)cc1 | -76.5% | 11.2µM* | ? | -1.7% | -2.2 | ?
CCc1ccc(N2CCn3c2nc2c3c(=O)n(C/C=C/c3ccccc3)c(=O)n2C)cc1 | 6.4% | / | -7.3%[46.1 µM] | / | 12.8 | /
CCCCCCN1C[C@H](O)[C@@H](n2cc(-c3ccc(F)cc3)nn2)C[C@@H]1c1ccc(C)cc1 | -18.9% | / | / | / | 24.8 | /
CCCC(=O)N1c2nc(C(C)C)nn2C2(CCCCC2)[C@@H]2CCCC[C@@H]21 | -6.0% | -15.6%[46.1 µM] | 18.8%[46.1 µM] | / | -75.3* | /
C/C(CC(C)(C)C1CCCCC1)=N\NC(N)=S | / | ? | 16.4µM* | -37.1% | -87.8* | 2.82µM*
Cc1ccc(OCC(=O)Nc2ccc(N3CCN(S(C)(=O)=O)CC3)cc2)cc1C | -14.1% | -20.9%[46.1 µM] | 2.3% | -0.2% | 12.5 | 15.4%
Cc1ccc(CNC(=O)c2cccc(OCc3c(C)noc3C)c2)cc1 | -27.2% | -6.3% | -26.2% | -1.6% | -2.9 | -4.6%
COc1cc2c3nnc(-c4ccccc4)c-3cn(Cc3ccccc3F)c2cc1OC | -15.2% | ? | ? | 1.1% | -97.3* | ?
SMILES | FMDV antiviral | Marburg entry inh | LASV entry inh | SARS PLP yeast | HCMV antiviral | HCV inhibitor
COc1ccc(NC(=O)C(Cc2ccccc2)NS(=O)(=O)c2ccc3c(c2)CCC(=O)N3)c(OC)c1 (stereo unspecified) | -9.0% | -0.7%[46.1 µM] | ? | / | -101.8* | /
Cc1cccc(C)c1NC(=O)Cn1c(=O)n(CCC(=O)NCc2ccccc2Cl)c(=O)c2sccc21 | 35.8% | 0.1%[46.1 µM] | -11.6%[46.1 µM] | / | 7.5 | /
O=C(CCSCc1ccc(Cl)cc1)NC1CCCC1 | -11.8% | 10.8% | ? | -26.3% | -101.8* | 7.6%
CC(C)CC(c1nc2ccccc2[nH]1)n1c(-c2ccccc2Br)nc2ccccc21 (stereo unspecified) | -11.0% | / | / | / | -26.6 | /
COc1cc2ncn(-c3cc(OC(C)c4ccccc4Cl)c(C(N)=O)s3)c2cc1OC (stereo unspecified) | / | / | 2.5µM* | / | / | /
O=C(Cn1c2[n+](c3ccc(C(F)(F)F)cc31)CCCCC2)Nc1ccccc1 | 2.3% | -7.0% | -10.5% | 8.6% | -16.9 | ?
Cc1cc(C)c(C(=O)N2CCCC(N3CCN(c4cccc(C(F)(F)F)c4)CC3)C2)o1 (stereo unspecified) | ? | / | / | -2.9% | -16.7 | 11.2µM*
COC(=O)C1=Nc2ccccc2/C1=C\c1c(O)n(-c2ccc(Br)cc2)c(=O)[nH]c1=O | 20µM* | -17.8% | -1.3% | 11.4% | 27.6 | ?
C=CCN1C(=O)CC[C@@]23C1=NC(C(=O)OC)=C(C(=O)OC)[C@@H]2N(C)c1ccccc13 | / | 13.6%[14.2 µM] | / | / | / | /
COc1cccc(C(=O)Nc2cccc(OCc3cc(=O)n4cc(C)ccc4n3)c2)c1 | -0.7% | / | 0.3%[46.1 µM] | / | -27.6 | /
Cc1c(NS(=O)(=O)c2cccc(C(=O)N3CCC(C)CC3)c2)c(=O)n(-c2ccccc2)n1C | 8.4% | -9.8%[46.1 µM] | 0.9%[46.1 µM] | 0.5% | 29.1 | 6.6%
CCN1/C(=C/c2ccc3cc(C)ccc3[n+]2CC)Sc2cc(C)ccc21 | ? | / | / | -25.5% | -99.7* | 2.51µM*
c1ccc(CCNc2c3c(nc4ncnn24)CCC3)cc1 | ? | -13.8% | -45.5%[14.3 µM] | 4.5% | -39.0 | /
COC(=O)c1ccc(CN2C(=O)[C@]3(OCCC=C[C@@H]3C)c3cc(OC)ccc32)cc1 | / | -22.7%[14.2 µM] | / | / | / | /
COc1cc(/C=C2/SC(=O)NC2=O)ccc1OC(=O)c1ccco1 | -19.8% | 1.0% | 17.7% | -1.3% | 62.7 | 2.1%
CCOc1ccc(-n2c(-c3ccc(OC)cc3)c[n+]3c2CCCCC3)cc1 | ? | ? | ? | -2.9% | -98.6* | 7.94µM*
Cc1ccccc1OC[C@H](O)Cn1c(N2CCN(c3ccccc3)CC2)nc2c1c(=O)[nH]c(=O)n2C | / | -20.0% | / | / | / | /
CC(=O)Nc1ccc(/C=N/NC(=S)NC(C)C)cc1 | -7.5% | 17.4%[46.1 µM] | ? | 0.1% | 23.4 | -21.5%
COC(=O)CCCn1nc(NC(=O)c2ccco2)cc1C | 31.7% | / | / | 0.1% | ? | 9.4%
O=C(Nc1ccc(Cl)cc1)N1CCN(c2ccc3nnc(-c4ccccc4)n3n2)CC1 | -6.8% | -26.4%[46.1 µM] | / | / | -80.9* | /
COc1ccccc1NC(=O)Nc1nc(CC(=O)N2CCN(c3ccccc3OC)CC2)cs1 | 28.2µM* | ? | ? | -0.6% | -11.5 | 10µM*
CC(=O)NC1(NC(C)=O)CCN(C)CC1 | -14.0% | 16.2%[46.1 µM] | 12.5% | 0.1% | 7.9 | -0.2%
COc1ccc(NC(=O)c2cc(-c3ccccc3Cl)on2)cc1OC | 14.8% | -0.4%[46.1 µM] | 4.7%[46.1 µM] | 1.9% | -6.3 | 9.6%
CCOC(=O)c1scc(-c2ccc(C)cc2)c1S(=O)(=O)N1CCN(c2ccccc2)CC1 | 9.5% | / | 7.0%[46.1 µM] | / | -20.9 | /
COc1cc(/C(C#N)=C/c2ccccc2)c([N+](=O)[O-])cc1OC | ? | -13.2% | 2.9% | -17.6% | -13.8 | 8.8%
OC[C@H]1O[C@@H](c2nc3ccc(-c4nc(-c5cccs5)no4)cc3[nH]2)C[C@@H]1O | 0.4% | / | / | / | 100.2 | /
O=C1N/C(=C\c2ccc(N3CCOCC3)c(F)c2)C(=O)N1Cc1ccccc1 | -15.7% | ? | ? | 2.6% | ? | -15.5%

Compound activity (PubChem BioAssay)
